Screening results: PubChem BioAssay, several laboratories
Shown are actives, neighbours in structure and some others; about 4% of the full set was active somewhere.
UGM FP inh: Mtb UDP-galactopyranose mutase inhibition | inhibition, % at 10 µM | AID 504406 | hit rate 0.06% among 320,000 | purified UGM, fluorescence polarization probe displacement; in the data active = inhibition above about 10%, passing the limit was not always enough; inconclusive = no clear call, values can overlap the other calls
Target sequence (P9WIQ1 whole entry, looked up): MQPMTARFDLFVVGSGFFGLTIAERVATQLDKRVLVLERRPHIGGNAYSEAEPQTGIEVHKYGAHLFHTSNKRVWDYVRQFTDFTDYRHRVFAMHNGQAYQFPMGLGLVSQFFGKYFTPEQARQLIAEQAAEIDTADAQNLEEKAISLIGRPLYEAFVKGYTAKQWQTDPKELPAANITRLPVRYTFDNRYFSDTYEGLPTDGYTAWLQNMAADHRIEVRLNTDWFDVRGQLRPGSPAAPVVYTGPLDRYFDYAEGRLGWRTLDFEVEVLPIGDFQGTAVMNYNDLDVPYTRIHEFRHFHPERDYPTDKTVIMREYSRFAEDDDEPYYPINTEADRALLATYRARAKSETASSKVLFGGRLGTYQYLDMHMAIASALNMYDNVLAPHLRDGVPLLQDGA
Rv3671c protease: inhibitors of M. tuberculosis serine protease Rv3671c. P9WHR9. inhibition, % at 5.96 µM. hit rate 0.048% among 320,000. AID 2606; in the data active = inhibition above about 38%;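 note: extracellular domain of Rv3671c used as enzyme; 0% = enzyme with DMSO and 100% = no enzyme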
GDH-TPI inh: GDH-TPI coupled enzyme inhibition counter-screen; GDH-TPI coupled enzyme counterscreen, NADH absorbance; inhibition, % at 4.8 µM; hit rate 1.2% among 360,000; AID 588335; in the data active = inhibition above about 30%;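 note: 0% = DMSO wells and 100% = wells lacking the enzyme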
Mtb betalactam: beta-lactam sensitization of Mtb H37Rv. hit rate 0.27% among 330,000. M. tuberculosis H37Rv growth with meropenem, percent inhibition. inhibition, % at 25 µM;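 note: growth measured after seven days incubation then overnight dye step; 0% = bacteria only wells and 100% = bacteria with antibiotic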
Mtb FBA inh: inhibitors of M. tuberculosis fructose-bisphosphate aldolase; P9WQA3; purified M. tuberculosis FBA, fluorescence read-out; inhibition, % at 1 µM; hit rate 2.3% among 360,000; AID 588726; in the data active = inhibition above about 27%;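 note: 0% = vehicle and 100% = reference inhibitor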
RecA splice inh: blocks M. tuberculosis RecA intein splicing; P9WHJ3; cell-free RecA intein splicing, fluorescence; inhibition, % (concentration not given with the values); hit rate 0.75% among 290,000; AID 2221; in the data active = inhibition above about 30%; inconclusive = no clear call, values can overlap the other calls;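 note: 0% = vehicle wells and 100% = reference inhibitor control wells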
GFP chromo cs: counter-screen GFP chromophore formation inhibition | shares compounds with RecA splice inh | cell-free GFP chromophore formation, fluorescence | EC50, µM | hit rate 83% among 2,100
* = called active by the depositor; ? = inconclusive; nt = not tested or not shown. Unless noted, the rule behind the calls is not given here.

SMILES	UGM FP inh	Rv3671c protease	GDH-TPI inh	Mtb betalactam	Mtb FBA inh	RecA splice inh	GFP chromo cs
CC1=NN(c2nc(-c3ccccc3)cs2)C(=O)C1	2.4	5.6	4.4	5.8	-4.1	65.7*	8.54*
Cc1ccc(CNC(=O)C2CCN(S(=O)(=O)c3ccc4c(c3)CC(C)N4C(=O)C3CCC3)CC2)o1 (stereo unspecified)	0.0	2.2	-3.1	-1.9	-0.8	0.1	nt
COc1cccc(CC(NC(C)=O)C(=O)NC2CCN(C(=O)c3ccncc3)CC2)c1OC (stereo unspecified)	nt	nt	6.0	nt	7.3	-0.7	nt
COc1ccccc1Cc1c(C(C)(C)C)nc2ccc(C)cn12	nt	nt	nt	nt	11.1	nt	nt
CCC1CCCCN1S(=O)(=O)c1ccc(NC(=O)c2nc(S(C)(=O)=O)ncc2Cl)cc1 (stereo unspecified)	3.4	-97.1	0.9	-2.4	4.8	96.6*	1.26*
CC(C)OC(=O)CC1C(=O)NCCN1C(=O)COc1ccc(C(C)(C)C)cc1 (stereo unspecified)	3.0	2.4	-8.4	-5.5	0.4	0.3	nt
Cc1cccc(NS(=O)(=O)c2ccc(C(C)(C)C)cc2)n1	-1.0	4.4	9.6	8.9	23.1	-0.2	nt
COc1cc(CNc2ncnc3c2ncn3[C@H]2CN(Cc3cccc4ccccc34)C[C@@H](CO)O2)cc(OC)c1OC	nt	nt	-8.9	nt	0.2	nt	nt
O=[N+]([O-])c1c(Nc2ccccn2)cc(Cl)c2nonc12	0.8	-102.0	8.0	99.3	-4.5	87.1*	2.11*
CC(C)c1[nH]nc2c1C(c1ccco1)C(C#N)=C(N)O2 (stereo unspecified)	2.1	4.9	5.4	2.6	5.3	63.6*	28.8*
c1ccc(-c2ccc3ccccc3n2)cc1	1.2	-11.7	6.9	8.2	-0.3	1.1	nt
O=C(NCc1ccccc1)c1nc(S(=O)(=O)Cc2ccccc2)ncc1Cl	-2.0	-14.9	9.6	1.2	3.2	77.4*	16.7*
CNc1ccccc1C(=O)OC	-0.8	-1.1	1.0	-2.1	2.9	-0.1	nt
CCCOc1ccc(C2C3=C(CCCC3=O)N(CC(=O)O)C3=C2C(=O)CCC3)cc1OCC	0.1	4.8	15.7	-4.0	2.0	1.5	nt
COC(=O)c1c(NC(=O)/C=C/C(=O)O)sc(C)c1-c1ccc(C)c(C)c1	-0.4	-17.8	20.7	1.4	0.2	63.0*	37.5*
O=C(Nc1ccccc1Cl)c1cc(C2CCCCN2C(=O)c2ccccc2)on1 (stereo unspecified)	nt	nt	11.0	nt	3.9	nt	nt
COc1ccc(N(C)C(=O)c2cc3c(s2)-c2c(C)cccc2OC3)c(OC)c1	-2.8	-13.9	31.2*	6.2	6.5	33.5*	>38
COC(=O)c1c(NC(=O)/C=C/C(=O)O)sc(C)c1-c1ccc(C(C)C)cc1	1.2	-1.1	14.8	8.2	2.9	77.5*	13.2*
O=C1NC(=O)C(=Cc2cc3c(cc2[N+](=O)[O-])OCO3)C(=O)N1	1.1	-5.1	21.9	0.7	4.2	38.8*	>38
CCOC(=O)N1C(=O)[C@](c2ccc(Cl)cc2)(C(C)C)N1C(=O)OCC	-1.3	-0.4	4.0	5.8	-0.6	34.0*	3.5*
COc1cccc(N2CC(C(=O)Nc3nnc(SCC(=O)c4ccccc4)s3)CC2=O)c1 (stereo unspecified)	nt	-17.5	8.5	8.1	0.6	94.1*	>38
CC1(S(=O)(=O)O)CC(=O)c2ccccc2C1=O (stereo unspecified)	-2.2	-7.3	11.1	67.2	-0.8	93.2*	4.29*
CC1(c2ccccc2)NC(=O)N(CC(=O)Nc2ccc3c(c2)CCC3)C1=O (stereo unspecified)	-1.5	5.3	5.4	2.7	-2.5	nt	nt
CC(=O)Nc1ccc(-c2ccnc3c2CC(C)(C(=O)NCc2cccc(Cl)c2)O3)cc1 (stereo unspecified)	nt	nt	15.9	nt	8.5	nt	nt
COc1cc(-c2nc3ccccn3c2NCC2CCCO2)ccc1O (stereo unspecified)	-5.0	0.1	15.5	-5.1	16.6	-104.4	nt
SMILES	UGM FP inh	Rv3671c protease	GDH-TPI inh	Mtb betalactam	Mtb FBA inh	RecA splice inh	GFP chromo cs
CCCCCCCN(c1ccccc1)[C@@H]1C[C@H]2CCCC(=O)N3CC[C@@H](C1)[C@@H]23	nt	nt	3.1	nt	-3.0	nt	nt
COc1ccc(OC)c(-c2[nH]nc3c2C(c2ccco2)C(C#N)=C(N)O3)c1 (stereo unspecified)	-0.5	-3.2	2.3	7.9	0.0	70.1*	26.3*
Cc1cc2c3c(c1)C(C)CC(C)(C)N3C(=O)C2=C(C#N)C#N (stereo unspecified)	-1.1	-7.3	-6.9	55.6	-5.9	38.9*	3.74*
Cc1cccc(NC(=O)c2cc([N+](=O)[O-])ccc2Cl)c1O	1.6	1.1	-2.5	-3.6	-4.3	3.5	nt
CC1(C)Cc2c(c(=S)nc(-c3ccccc3)n2Cc2cccnc2)CO1	2.0	9.1	13.0	-2.2	1.5	-0.8	nt
COc1ccc(C(CNC(=O)c2ccc(-c3ccccc3)cc2)N(C)C)cc1OC (stereo unspecified)	-1.4	-5.0	2.3	3.1	0.7	1.0	nt
CN1CCN(C2=C(Cl)C(=O)N(c3ccc(Cl)cc3)C2=O)CC1	-0.7	0.7	13.1	48.7	3.6	33.4*	0.16*
CCCCN(C(=O)c1cccc2c(=O)c(C)c(-c3ccccc3)oc12)c1ccccc1	nt	nt	6.5	nt	-4.0	32.8*	>38
O=C1C(Cl)=C(N2CCCCCC2)C(=O)N1c1ccccc1	1.5	-2.1	5.2	-2.6	2.4	36.0*	27.9*
CCn1ncc(CN2CCC(Oc3cc(C(=O)NC4CC4)ccc3OC)CC2)c1C	1.5	nt	0.3	0.2	-1.0	1.7	nt
CCOC(=O)C(Cc1ccc(O)c([N+](=O)[O-])c1)N1C(=O)c2ccccc2C1=O (stereo unspecified)	nt	nt	14.7	nt	-0.7	nt	nt
C=CCNc1nc(C(=O)OCC(=O)c2ccc(Cl)cc2)cs1	1.9	-1.8	-17.9	5.6	0.2	0.3	nt
CCOC(=O)c1nc(C)n(-c2ccc(Cl)cc2)n1	1.6	-2.2	2.9	-0.6	0.9	49.0*	>38
Cc1ccc(S(=O)(=O)NCC2CCC(C(=O)NCCCN3CCOCC3)CC2)cc1 (stereo unspecified)	-1.8	2.4	0.0	0.9	0.9	1.0	>38
O=C(OCn1ncc(Cl)c(Cl)c1=O)c1cccc(C(F)(F)F)c1	0.0	-26.2	-3.8	100.1	-1.3	93.9*	1.57*
COc1ccc2oc(=O)c(/C(N)=N/NC(=O)c3ccncc3)cc2c1	-1.5	1.2	2.3	98.8	2.1	-9.8	nt
COC(=O)C1=C(C)NC2=C(C(=O)CC(C)(C)C2)C1c1cccc(C)n1 (stereo unspecified)	-0.5	10.1	-0.6	?	23.6	-25.1	nt
CCOC(=O)C(Nc1ccc2ccccc2c1)C(=O)OCC	-2.2	-7.6	4.8	98.6	8.9	70.5*	21.8*
N#CC1=C(N)Oc2n[nH]c(-c3cccs3)c2C1c1ccsc1 (stereo unspecified)	-1.0	-20.5	6.9	-6.1	-4.5	90.5*	5.42*
CS(=O)(=O)c1ncc(Cl)c(C(=O)Nc2ccc3ccccc3c2)n1	nt	nt	0.7	nt	-0.8	30.9*	12.4*
COC(=O)c1cccc(NC(=O)CN2CCc3ccccc3C2)c1	0.4	-1.3	2.6	-5.7	2.0	1.0	nt
CCN(CC)c1ccc(/C=N/Nc2nc(C)cc(=O)[nH]2)c(O)c1	-0.8	6.5	25.8	6.8	3.5	39.0*	>38
CCCC1=[N+](CC)CCn2c(C)ccc21	-1.3	0.2	30.6	-3.5	-1.2	-0.2	nt
Cc1cc(C)n(-c2nncn2/N=C/c2ccccc2F)n1	1.8	-2.8	0.0	-1.4	-0.3	-0.2	nt
